Reference: PubChem BioAssay (NCI)
Compounds without any hit were thinned out: in the full panel of roughly 83,000, 20% have a hit.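 Note: values are percent growth. 100 is the growth of untreated cells, values between 100 and 0 indicate rising inhibition; between -100 and 0 indicates cell death.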 Unmarked numbers belong to inactive results. Activity calls are given as the source filed them.

Tested on: NCI/ADR-RES ovarian
Test: NCI-60 one-dose screen, 48 h (100 = growth as untreated, 0 = no growth, -100 = all killed)
Conditions: 10 µM unless noted
Procedure: Growth inhibition of the NCI/ADR-RES human […] tumor cell line is measured as a screen for anti-cancer activity. Cells are grown in 96 well plates and exposed to the test compound for 48 hours. Compounds are tested at a single concentration, which is 10^-5 M for most compounds. The reported endpoint is percent growth (GI% or GIPRCNT), where numbers from 0 - 100% represent growth inhibition, and numbers from -100% - 0 represent cell death. For example, a value of 40 represents 60% growth inhibition. A value of 0 means no net growth occurred over the course of the experiment. A value of -40 indicates 40% of cells at the beginning of the experiment died by the end of the experiment. A value of -100 means all cells are dead at the end of the experiment.
NCI-60 Human Tumor Cell Lines Screen was performed using the standard one-dose NCI protocol, which is described in more detail at https://dtp.cancer.gov/discovery_development/nci-60/default.htm.
Compounds with GIPRCNT values below 10 were considered active. Activity score was based on GIPRCNT using the following formula: […]
Score is 0 for GIPRCNT values of 100 or above, 50 for GIPRCNT values of 0, and 100 for GIPRCNT values of -100.

SMILES | growth
Cn1cc(-c2csc(-c3cn(CCCN4CCOCC4)c4ccccc34)n2)c2cccnc21 | 91%
C=CCn1c(SCC(=O)Nc2ccc(/C(C)=N/O)cc2)nnc1-c1cc(-c2ccc(S(N)(=O)=O)cc2)nc2ccccc12 | 99%
C=C(C)[C@@H]1CC[C@]2(C(N)=O)CC[C@]3(C)[C@H](CC[C@@H]4[C@@]5(C)CC[C@H](OCCC#N)C(C)(C)[C@@H]5CC[C@]43C)[C@@H]12 | 89%
N=C(N)c1ccc(-c2ccc(-c3cc(Cl)cc(Cl)c3)s2)nc1 | 91.4%
Cn1c2c(c3ccc(Cl)c(Cl)c31)C(C#N)C(C)(C)NC2=O (stereo not given) | 81.6%
COc1ccc(/C=C(/C(=O)n2cnnn2)c2cc(OC)c(OC)c(OC)c2)cc1 | 12.2%
O=C(Cc1cccc(OC(F)(F)F)c1)Nc1ccc(CCCCc2nnc(NC(=O)Cc3ccccn3)s2)nn1 | 85.6%
CCOC(=O)/C=C1\S/C(=N\Nc2cc(=O)[nH]c3ccccc23)N(c2ccccc2)C1=O | 101%
Oc1c(CN2CCOCC2)cc(COCc2ccccc2)c2cccnc12 | 7.42% (active)
COc1ccc2[nH]cc(-c3nc(-c4c[nH]c5c(Cl)nccc45)cs3)c2c1 | 20.7%
Cc1ccc(C(=O)Nc2cccc(C#Cc3cccc4[nH]nc(N)c34)c2)cc1C(F)(F)F | 74.1%
COc1ccc(C(=O)Cn2c(C(=O)c3ccc(Cl)cc3)nc3ccccc32)cc1 | 35.9%
COc1ccc2c(c1)/C(=N/c1n[nH]c(=S)s1)C(=O)N2 | 94%
CN(C)CCN1C(=O)c2cccc3c(/C=C/CN4C(=O)c5cccc6cccc(c56)C4=O)ccc(c23)C1=O | 24%
CSC(SC)=C(C#N)c1nc2ccccc2s1 | 76.7%
CN1CCN(Cc2ccc(NC(=O)c3cncc(C#Cc4cnc(N)c5ccc(F)cc45)c3)cc2C(F)(F)F)CC1 | 35.3%
N#Cc1c(-c2ccccc2)nc(SCC(O)CN2CCOCC2)nc1N1CCOCC1 (stereo not given) | 72.7%
Cc1ccc2c(-c3nnc(N)s3)cc(=O)oc2c1C | 102%
C#Cc1cccc(Nc2nc(C)nc3cc(NC(=O)CCl)ccc23)c1 | -22% (active)
COc1ccc(C(O)c2cc3c(N)c(C(=O)Nc4cccc(Cl)c4C)sc3nc2C)cc1 (stereo not given) | 7.99% (active)

SMILES | growth
Cc1ccc(C=C2C(=O)NC(=O)NC2=O)cc1 | 102%
O=C1c2ccccc2C(=O)c2c1cc1c(c2[N+](=O)[O-])OCO1 | -11.7% (active)
COc1cc(C2C(C(=O)OCc3ccccc3)=C(C)NC(C)=C2C(=O)OCc2ccccc2)cc(OC)c1OC | 26.1%
Cc1c(CC(=S)N2CCOCC2)nnn1-c1cccc(C(F)(F)F)c1 | 105%
CCOC(=O)c1c(C)nc2ccccc2c1/C=C/c1cccs1 | 43.5%
C=C(C)[C@@H]1CC[C@]2(C(=O)N3CCN(C)CC3)CC[C@]3(C)[C@H](CC[C@@H]4[C@@]5(C)CC[C@H](OC(=O)c6ccccc6C(=O)O)C(C)(C)[C@@H]5CC[C@]43C)[C@@H]12 | 104%
CN1CCN(c2ccc3nc4c(nc3c2C(F)(F)F)C(=O)c2ncccc2C4=O)CC1 | 10.1%
COc1ccc(C(=O)/C=C/c2ccc(N3CCCCC3)cc2)cc1OC | 92.8%
CCN1CCN(C(=O)[C@]23CC[C@@H](C)[C@H](C)[C@@H]2C2=CC[C@@H]4[C@@]5(C)C/C(=C/c6cccnc6)C(=O)C(C)(C)[C@@H]5CC[C@@]4(C)[C@]2(C)CC3)CC1 | 26.7%
CCCCCN(CCCCC)CC(O)c1cc(C)c2ccc3cc(C(C)C)ccc3c2c1 (stereo not given) | -54.6% (active)
COC(=O)c1ccc(NC(=O)Nc2ccc(C(=O)OC)cc2)cc1 | 108%
O=C(NNC(=O)c1nc2cc(F)ccc2n2cccc12)c1cnccn1 | 20.8%
CC1=C(C(=O)Nc2ccccc2)C(c2ccc3c(c2)OCO3)NC(=S)N1 (stereo not given) | 106%
CC(=O)ON1CCCC(P(=O)(OCCSC(=O)C(C)(C)C)OCCSC(=O)C(C)(C)C)C1=O (stereo not given) | 13.2%
C=C1C(=O)O[C@H]2[C@H]1CC/C(COC(=O)c1cc3cc(Cl)ccc3[nH]1)=C\CC[C@@]1(C)O[C@@H]21 | -35.3% (active)
COc1cc(NC(=O)c2cncnc2Nc2ccc3c(ccn3Cc3ccccn3)c2)cc(OC)c1 | 35%
CCSc1oc(C)nc1[P+](c1ccccc1)(c1ccccc1)c1ccccc1 | 97.8%
CSc1nn2c(-c3ccc4ccccc4c3)ccnc2c1C#N | 2.07% (active)
COc1cc(/C=N/Nc2ccc(Br)cc2)cc(OC)c1OC | 57.2%
O=C1/C(=C\c2ccccn2)c2ccccc2N1c1c(Cl)cccc1Cl | -26.7% (active)
